Bioassay records: PubChem, National Center for Advancing Translational Sciences (NCATS)
Hits are enriched below; roughly 15% of the tested compounds scored in any of these assays.
Pf growth 48h: P. falciparum growth inhibition at 48 hours (one generation) | P. falciparum luciferase growth in erythrocytes, 48 h | Potency, µM (titrated, usually from 28.7 µM), inactives show at the top dose activity change, negative = inhibition, hits mostly inhibitors | 310,000 tested, 5.9% active | AID 504832; further: potency means the concentration at half of the fitted maximal effect; on the % scale 0 is the no-effect control and ±100 the full control effect
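Luciferase-expressing P. falciparum in infected erythrocytes (2% hematocrit, 0.1% parasitemia final) in RPMI 1640/0.5% Albumax were exposed to compound for 48 hours at 37 C, 5% CO2; growth read as luminescence.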
Pf growth 96h: P. falciparum growth inhibition at 96 hour, primary screen for plastid delayed-death inhibitors | P. falciparum luciferase reporter growth, 96 h | Potency, µM (series often up to 28.7 µM), for inactives: at the top dose activity change, negative = inhibition, hits mostly inhibitors | 320,000 tested, 6.9% active; further: potency means the concentration at half of the fitted maximal effect; on the % scale 0 is the no-effect control and ±100 the full control effect
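Compounds incubated with erythrocytes infected by luciferase-expressing P. falciparum (2% hematocrit, 0.05% parasitemia final) for 96 hours, 37 C in 5% CO2. Growth inhibition scored as decreased luciferase luminescence.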
HCV inh: HCV inhibition; Huh7.5.1 HCVcc-Cre infection, luciferase reporter, 44 h; Potency, µM (doses to about 41.8 µM), without a hit: at the top dose activity change, negative = inhibition, actives largely listed as inhibitors; 340,000 tested, 3.4% active; further: potency means the concentration at half of the fitted maximal effect; on the % scale 0 is the no-effect control and ±100 the full control effect
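HCVcc-Cre virus at an moi near 0.5 was added right after compound to cells cultured 4 h from seeding (1,000 cells/well). Luciferase activity was determined 44 h later, 15 min after substrate addition at RT.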
Sm TGR inh: S. mansoni TGR enzyme inhibition | purified TGR, DTNB reduction, TNB absorbance 405 nm | Potency, µM (titrated, usually from 114 µM), without a hit: at the highest dose activity change, negative = inhibition, usual class: inhibitors | 360,000 tested, 3% active | AID 485364; further: potency means the concentration at half of the fitted maximal effect; on the % scale 0 is the no-effect control and ±100 the full control effect; nearly all actives have a fitted effect of over 60% in size
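First, TGR (20 nM dispensed) and NADPH were mixed with compound. Second, a 15 min room-temperature incubation followed. Third, further NADPH and then DTNB were added to start the reaction. Finally, TNB absorbance was monitored kinetically.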
HCMV antiviral: inhibitors of human cytomegalovirus; HFF cells, HCMV-luciferase reporter, 72 h; hits give low values; activity change, negative = inhibition, % at 57.5 µM; 410,000 tested, 4.5% active; in the data active means activity change below about -60%; inconclusive means no clear call, values can overlap the other calls; inactive means above about -39%; further: on the % scale 0 is the no-effect control and ±100 the full control effect
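HFF cells seeded 16 h at 37C, treated with compounds, infected with luciferase-reporter HCMV at MOI 1 PFU/cell; luciferase read at 72 h post infection, normalized to buffer-only and Salinomycin controls.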
SARS PLP yeast: inhibitors of SARS-CoV papain-like protease in yeast | S. cerevisiae expressing SARS-CoV PLpro, growth rescue | Potency, µM (doses to about 32.9 µM), for the others: at the highest dose activity, positive = growth rescue, most hits filed as activators | 330,000 tested, 0.19% active | AID 485353; calls by dose curve; further: potency means the concentration at half of the fitted maximal effect; 0% is about no effect; nearly all actives have a fitted effect of over 55% in size
* marks the source's active call; other numbers are inactive results; ? = inconclusive; . = no result shown; [ ] = another dose, or the depositor's remark. Unless noted, the call rests on the fitted dose curve; in most records, active means well fitted curve in the direction sought with a large enough effect; inconclusive means small, poorly fitted or top-dose-only effect, or another doubt; inactive means no such curve, though single readings can be large; an effect the other way counts as inactive or inconclusive.

SMILES | Pf growth 48h | Pf growth 96h | HCV inh | Sm TGR inh | HCMV antiviral | SARS PLP yeast
O=C(Cn1cnc([N+](=O)[O-])n1)NCCO | 10% | ? | 14% | 5% | 10 | -1%
COc1ccc(C(NC(=O)c2ccc(-c3ccccc3)cc2)c2ccccc2)cc1 (centres undefined) | 3% | ? | 25% | 5% | -66* | 2%
O=C(NCc1ccccc1)c1ccc2nc(-c3ccco3)c(-c3ccco3)nc2c1 | . | 12µM* | -8% | 1.4µM* | 44 | 5%
CCC(=O)N1CC2(CN(C(=O)NC(C)C)C2)c2c(n(C)c3cc(OC)ccc23)[C@H]1CO | . | . | . | . | 15 | .
COc1cccc(-c2nc(CS(=O)(=O)CC(=O)NCCC(C)C)c(C)o2)c1 | 0% | 26% | ? | 45µM* | -17 | 21%
O=C(NCc1ccccc1Cl)C1CCC(CNc2c(N3CCOCC3)c(=O)c2=O)CC1 (centres undefined) | -14% | -15% | 9% | 7% | 0 | -5%
C/C(CCc1oc2ccc(Cl)cc2c1-c1ccc(C)o1)=N\O | -8% | -8% | ? | 25µM* | 3 | -15%
COc1cc(NS(=O)(=O)c2cc3c(cc2C)n(C)c(=O)c(=O)n3C)cc(OC)c1 | . | . | . | -7% | 18 | .
COc1ccc(C(=O)NCc2ccc(C)cc2)cc1S(=O)(=O)N1CCCc2ccccc21 | . | ? | ? | -1% | -72* | 4%
CS(=O)(=O)N(Cc1ccccc1)c1ccc(C(=O)Nc2ccccc2Sc2ccccc2)cc1 | 12µM* | 15µM* | 7% | 1% | -16 | 7%
NCCCC[C@H]1CNC(=S)N1CCc1cccc(F)c1 | 69% | 73% | ? | 4% | 41 | 1%
Nc1nc(SCc2ccc(Cl)cc2Cl)ns1 | 36% | 61% | 18% | 0% | -15 | -22%
O=C(c1ccc(-n2cncn2)c2ccoc12)N1CCOCC1 | . | . | . | . | -6 | .
CCc1nc2ccc(C(=O)N(CC)CCN(C)C)cn2c1N(C)Cc1nccs1 | . | . | . | . | -19 | .
C=CCOC(=O)C1=C(C)NC(SCC(=O)OCC)=C(C#N)C1c1ccc(O)c(OC)c1 (centres undefined) | ? | 0% | ? | -32% | . | 3%
CC(C)(C)n1ncc2c(=O)n(Cc3cccc(Cn4cnc5c(cnn5C(C)(C)C)c4=O)c3F)cnc21 | . | . | . | . | -88* | -6%
CCOC(=O)c1[nH]c2ccc(Br)cc2c1NC(=O)CCN1CCOCC1 | 23% | ? | 9% | 4% | 31 | -1%
CCOc1cc(CN2CCCC(N3CCN(c4ccc(F)cc4)CC3)C2)ccc1OC (centres undefined) | 1µM* | -35% | 0% | 1% | -25 | 1%
CN(C)S(=O)(=O)N1CCC(Oc2ccc(C(=O)NC3CCCCC3)cc2)CC1 | ? | 13µM* | -9% | 10% | -20 | -1%
Cc1onc(-c2ccccc2Cl)c1C(=O)NC(=S)Nc1ccc(C(C)(C)C)cc1 | ? | 6.6µM* | -24% | 5% | 9 | 1%
Cc1cccn2c(=O)c3cc(C(=O)NC4CCCC4)c(=N)n(Cc4ccc(F)cc4)c3nc12 | ? | ? | 11µM* | -17% | -16 | 15%
N#C/C(=C\C=C\c1ccccc1)C(=O)NCc1ccco1 | ? | 15µM* | 7% | . | ? | -1%
